According to PubChem BioAssay AID1347041 (National Center for Advancing Translational Sciences (NCATS), 2019):
Out of some 480,000 compounds screened, about 740 (0.15%) were called active. Rule as the data show it: active = activity change below about -30%; inconclusive = mostly about -25% to -30%; inactive = weaker than that. The list comes from a sample in which actives are over-represented; it also holds similar structures and randomly drawn compounds.

What follows are compounds tested against L-lactate dehydrogenase A chain (Homo sapiens) (UniProt P00338) (assay: qHTS assay for inhibitors of human lactate dehydrogenase). Conditions: purified LDHA, NADH/diaphorase-resazurin fluorescence; active compounds read low.
Summary of the method: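 LDH5 2 nM; NADH 0.06 mM, pyruvate 0.2 mM; 200 mM Tris pH 7.4, EDTA, Tween-20; 5 min RT. Detection: diaphorase 0.133 mg/mL + resazurin 37 µM, fluorescence ex540/em590 at 0 and 20 min; normalized to enzyme-free and DMSO wells.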
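Also: values are at about 110 or 230 µM; plate controls were DMSO wells for no effect and wells without enzyme for full effect.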

Row | Structure (SMILES) | activity change
1 | CC(OC(=O)c1cccc(-n2cnnn2)c1)C(=O)Nc1ccc(N2CCOCC2)cc1 (configuration not stated) | 6.53% (inactive)
2 | CC1=C/C(=N\NC(N)=S)C(C)C1 (configuration not stated) | 1.95% (inactive)
3 | Oc1ccc2ccccc2c1C=NCCc1ccccc1 | 43.7% (inactive)
4 | O=C(NC1CCCC1)c1nc(-c2cccc3[nH]ccc23)no1 | -3.9% (inactive)
5 | O=S(=O)(Cc1nnnn1-c1ccc(Br)cc1)c1ccc(F)cc1 | -2.83% (inactive)
6 | CC(C)Cn1nc(C(=O)NCc2ccccc2F)c2ccccc2c1=O | 8.3% (inactive)
7 | CC(=O)c1c(C)[nH]c(C)c1C | -0.832% (inactive)
8 | COc1ccc(OCCOC(=O)c2nn(C)c(=O)c3ccccc23)cc1 | 0.361% (inactive)
9 | CCC(CC)(Cc1nc2ccccc2s1)C(=O)Nc1ccc(N2CCOCC2)cc1 | 5.36% (inactive)
10 | Cc1ccc(OCC(=O)OCc2cc(=O)n3nc(C4CC4)sc3n2)cc1 | -4.61% (inactive)
11 | CCCn1c(N2CCN(C(=O)c3cccc(OC)c3)CC2)nc2sc3c(c2c1=O)CCCC3 | -1.23% (inactive)
12 | Clc1cc(Cl)c(N/N=C/c2ccc(Br)cc2)c(Cl)c1 | 1.46% (inactive)
13 | CC/C(=C(/c1ccccc1)c1ccc(OCC[N+](C)(C)C)cc1)c1ccccc1 | -30.9% (active)
14 | Cc1[nH]n(-c2nc(-c3ccccc3)cs2)c(=O)c1CC(=O)Nc1cccc(Cl)c1 | -4.25% (inactive)
15 | CC(=O)Nc1cccc(NC(=O)c2nc(-c3ccccc3)oc2C)c1 | -3.27% (inactive)
16 | CCCNC(=O)C(C)NC(=O)COc1ccccc1NC(C)=O (configuration not stated) | -1.76% (inactive)
17 | COc1cc(CN2C(=O)C(=O)c3cccc(C)c32)ccc1OCCC(C)C | 5.04% (inactive)
18 | CCOC(=O)C(NC(=O)c1ccccc1)C(F)(F)F (configuration not stated) | -5.84% (inactive)
19 | CC(=O)Nc1ccc(S(=O)(=O)NC2(C(F)(F)F)C(=O)Nc3c2c(=O)[nH]c(=O)n3Cc2ccccc2)cc1 (configuration not stated) | -3.74% (inactive)
20 | CC1CCN(C(=O)C(C)n2cnc3c2c(=O)n(C)c(=O)n3C)CC1 (configuration not stated) | 1.51% (inactive)
21 | c1ccc(COc2ccc(CNc3ccccc3)cc2)cc1 | -2.65% (inactive)
22 | COCCCN(C)Cc1cccc(OC)c1 | -1.41% (inactive)
23 | O=C(N/N=C/c1ccccc1Cl)c1ccc(Cl)s1 | 5.95% (inactive)
24 | Cc1cc2nc(/C(C#N)=C/c3ccccc3)[nH]c2cc1C | 9.89% (inactive)
25 | Cc1cc(OC(=O)c2c(Cl)cccc2Cl)nc(C)n1 | -6.35% (inactive)
26 | CN(Cc1ccc(OC(F)F)cc1)C(=O)c1nn(Cc2ccccc2)c(=O)c2ccccc12 | 13.3% (inactive)
27 | O=C(O)C1CCN(c2ccc3nnc(C(F)(F)F)n3n2)CC1 | -1.19% (inactive)
